Molecules are shown by their SMILES. Values joined by “and” are separate entries in the source; they are usually repeats but may differ in a detail not shown here. Equal entries are not always repeated. Unmarked numbers belong to inactive results. How the calls were made is not given here.

These results are taken from PubChem BioAssay.

A short description of this assay: inhibition of PAO1 biofilm formation – strain PAO1, LB-PBS medium, absorbance 600 nm, primary screen (AID 1176). Further: test concentration not given here. The settings on record: P. aeruginosa PAO1 growth/biofilm, A600, 12 h; higher = more signal.
`CO[C@H]1COC(=O)CC=C[C@@H](C)COC(=O)[C@H](CCSC)NC(=O)CC=C[C@@H]1C`: the z-score is 0.0821. With `C=CCN(CCCCC)C(=O)C1N(C(C)(C)CO)C(=O)C2C(C(=O)O)C3C=CC21O3` (centres undefined) the figure was -0.91 and -1.08; with `C=CCN1C(=O)[C@]2(O[C@H](CCn3cc(CCO)nn3)[C@@H]([Si](C)(C)c3ccc(OC)cc3)[C@@H]2C)c2cc(N3C(=O)c4cccc5cccc3c45)ccc21`, 0.355 and 1.15. `CCC[C@@H]1C[C@@]1(CCC)[C@@H](NC(=O)c1ccc(-c2ccccc2)cc1)c1cccc(Cl)c1`: the z-score was 1 and 0.343. As to `C[C@@H]1CC[C@H]2C(=O)O[C@H](CN=[N+]=[N-])CN2[C@H]1c1ccc(Br)cc1`, the z-score is 1.39 and -0.0204. With `C[C@@H]1CN2[C@@H](CC[C@@H](C)[C@@H]2c2ccc(Br)cc2)C(=O)O1` the figure was -0.188 and 0.417; with `COc1ccc(O[C@H]2C=C[C@@H](c3ccccc3)O[C@@H]2COC(=O)CCC(C)=NO[C@H](C)c2cn([C@H](CO)Cc3ccccc3)nn2)cc1`, -1.31 and -0.491; with `CON(C)C(=O)c1nnc2c3ccccc3n(S(=O)(=O)c3ccc(C)cc3)c2n1`, -0.446 and 0.757. As to `COc1ccc(COC(=O)NN=C2C[C@@H](O)[C@@H](O)[C@@H]3[C@@H]4C(=O)N(C(C)(C)C)C(=O)[C@@H]4CC[C@H]23)cc1`, the z-score was 0.541. Turning to `COC(=O)C1=C(C)N(Cc2ccccc2)[C@]23O[C@](C(=O)OC)(C(=O)N2[C@@H]1c1ccccc1)[C@@H](C(=O)OC)[C@H]3C(=O)OC`, the z-score was 0.177 and 0.241. With `C[C@@H]1CC[C@H]2C(=O)NC[C@@H](O)CN2[C@H]1c1ccc(Br)cc1` the figure was 0.684 and -0.27; with `C#CCCCON=C1C[C@@H](O)[C@@H](O)[C@@H]2[C@@H]3C(=O)N(C4CCCCC4)C(=O)[C@@H]3CC[C@H]12`, -0.568. Under `C[C@@H]1CC[C@@H](C(=O)O)N[C@H]1c1ccc(-c2ccco2)cc1` stands -0.151; under `C=CCN(C(=O)C1N(C(C)(C)CO)C(=O)C2C(C(=O)O)C3C=CC21O3)C(C)(C)C` (centres undefined), -0.456 and 0.109. For `C=CCN(C(=O)C(c1cccs1)N(C(=O)/C=C\C(=O)O)c1ccc(CCO)cc1)C(C)(C)C` (centres undefined), the z-score is 0.289 and -0.332.

Take `Cc1ccc(S(=O)(=O)N[C@H]2COC(=O)[C@@H](Cc3ccccc3)NC(=O)[C@@H](C)COC(=O)CC=C[C@@H]2C)cc1`: the z-score was -0.814 and -0.479. Regarding `CC(C)[Si]1(C(C)C)OCc2cc(CCCc3cc4c(c(CCc5ccccc5)n3)[Si](C(C)C)(C(C)C)OC4)nc(CCc3ccccc3)c21`, the z-score was 0.35.

For `O=c1n(-c2ccccc2)c(=O)n2n1CC[C@@H]1C(=NOC[C@@H](O)COCc3ccco3)[C@H]3O[C@H]3[C@@H](O)[C@@H]12`, the z-score is 0.413 and -0.455. On to `O=C1C[C@]2(c3ccc([N+](=O)[O-])cc3)C(=O)N(Cc3ccccc3)c3cc(CO)ccc3[C@H]2N1C1CCCCC1`, for which the z-score was 0.599 and 1.21.

Regarding `CCOC(=O)[C@H](CC(C)C)NC(=O)CCC1CC(OC(=O)NCc2cccc3ccccc23)CC2(CCCC(COC(=O)NCc3ccccc3)O2)O1` (some centres undefined), the z-score was -0.0326. On to `CCOC(=O)c1ccc(NC(=O)O[C@H]2[C@H](OC(=O)Nc3ccccc3)[C@H](OC(=O)Nc3ccccc3)[C@@H](OC)O[C@@H]2CO)cc1`, for which the z-score was 2.37 and 1.74. Under `CC[C@@H]1C(Sc2ccccc2)C(C(=O)O)[C@H](c2ccc(C)cc2)N1S(=O)(=O)c1ccc(C)cc1` (some centres undefined) stands 0.133 and 0.257. As to `CCCC[C@@H]1CN2[C@@H](CC[C@@H](C)[C@@H]2c2ccc(Br)cc2)C(=O)O1`, the z-score was -0.221 and -0.175. With `C=CCN(CCCCC)C(=O)C(c1cccs1)N(C(=O)/C=C\C(=O)O)c1ccc(CCO)cc1` (centres undefined) the figure was -0.553 and -0.621.
